We go through 8 molecules from PubChem BioAssay (NCI).

Among the test systems are SK-MEL-2 melanoma; EKVX NSCLC; SN12C renal; UO-31 renal; ACHN renal; CAKI-1 renal; A498 renal; CCRF-CEM leukemia; MOLT-4 leukemia; SR leukemia; RPMI-8226 leukemia; OVCAR-8 ovarian; OVCAR-5 ovarian; OVCAR-4 ovarian; SK-OV-3 ovarian; IGROV1 ovarian; OVCAR-3 ovarian; HS 578T breast; NCI/ADR-RES ovarian.
Holding throughout (assay): NCI-60 one-dose screen, 48 h (100 = growth as untreated, 0 = no growth, -100 = all killed)
Conditions in all cases: 10 µM unless noted

Molecules are shown by their SMILES. Compounds without any hit were thinned out: in the full panel of roughly 83,000, 20% have a hit.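 Activity criterion: percent growth below 10, measured after cells in 96-well plates were exposed to a single compound concentration for 48 hours.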 Unmarked numbers belong to inactive results. Calls of active or inactive are those of the source.

Consider `O=C(CNc1ccc2c(c1)C(=O)c1ccccc1C2=O)Nc1ccc2c(c1)C(=O)c1ccccc1C2=O`, for which the growth in the test with SK-MEL-2 melanoma is -74.4% (active); with EKVX NSCLC it was -18.5% (active); in the test on SN12C renal it was -87% (active); in the test on UO-31 renal it was -96.5% (active); in the test with ACHN renal, -94.3% (active); in the test with CAKI-1 renal it was -80.8% (active). Besides, the growth is 27.6% in the test on A498 renal; -11.6% (active) in the test with CCRF-CEM leukemia; -36.6% (active) in the test with MOLT-4 leukemia; -8.94% (active) in the test with SR leukemia; -36.6% (active) with RPMI-8226 leukemia; -25.3% (active) with OVCAR-8 ovarian. The growth was -83.6% (active) in the test on OVCAR-5 ovarian; -26.4% (active) in the test with OVCAR-4 ovarian; -30.8% (active) in the test with SK-OV-3 ovarian; -72.9% (active) in the test on IGROV1 ovarian; -99.8% (active) in the test with OVCAR-3 ovarian; -1.05% (active) with HS 578T breast. For the same molecule, the growth with NCI/ADR-RES ovarian was -40% (active).
On to `O=C1CSC(c2ccccc2O)N1c1nnc(Cn2ccnc2)o1` (stereo unspecified), for which the growth in the test on SK-MEL-2 melanoma was 90.3%; in the test on EKVX NSCLC it was 81.5%; in the test with SN12C renal it was 66.1%; in the test on UO-31 renal it was 32.9%; with ACHN renal, 53.6%; in the test with CAKI-1 renal, -37.5% (active). The growth in the test with A498 renal was 99.5%; in the test with CCRF-CEM leukemia, 34%; in the test on MOLT-4 leukemia it was 48.6%; in the test on SR leukemia, 43.9%; with RPMI-8226 leukemia it was 36.1%; with OVCAR-8 ovarian, 58.8%. Further, the growth in the test on OVCAR-5 ovarian was 97.2%; in the test on SK-OV-3 ovarian it was 74.2%; with OVCAR-3 ovarian it was 37.8%; with HS 578T breast, 80.6%; with NCI/ADR-RES ovarian, 26%.
Consider `CCSc1nc(-c2ccc(F)cc2)c(C#N)c(=O)[nH]1`, for which the growth with SK-MEL-2 melanoma is 96.3%; in the test on EKVX NSCLC, 105%; with SN12C renal, 96.2%; in the test on UO-31 renal, 125%; in the test on ACHN renal, 97.1%; in the test on CAKI-1 renal, 98.7%. Moreover, the growth with A498 renal was 112%; with CCRF-CEM leukemia it was 102%; with MOLT-4 leukemia, 124%; in the test with SR leukemia it was 118%; with RPMI-8226 leukemia it was 105%; in the test with OVCAR-8 ovarian it was 107%. In addition, the growth with OVCAR-5 ovarian is 95.9%; with OVCAR-4 ovarian it was 103%; in the test on SK-OV-3 ovarian, 111%; with HS 578T breast, 117%; in the test with NCI/ADR-RES ovarian, 103%.
`N#Cc1c(-c2ccc(F)cc2)n2c(nc1=O)SC(=O)C2=O`: the growth with SK-MEL-2 melanoma is 92%; with EKVX NSCLC it was 91.3%; in the test on SN12C renal it was 91.1%; in the test on UO-31 renal it was 110%; with ACHN renal, 90.3%; in the test with CAKI-1 renal, 86.4%. In addition, the growth in the test on A498 renal is 70%; with CCRF-CEM leukemia it was 85.4%; in the test with MOLT-4 leukemia, 90.5%; in the test on SR leukemia, 91.3%; with RPMI-8226 leukemia, 76.8%; with OVCAR-8 ovarian, 98%. Moreover, the growth in the test with OVCAR-5 ovarian is 110%; in the test with OVCAR-4 ovarian, 100%; in the test on SK-OV-3 ovarian, 115%; in the test with IGROV1 ovarian it was 108%; in the test on OVCAR-3 ovarian it was 123%; with HS 578T breast, 104%. Besides, the growth in the test with NCI/ADR-RES ovarian is 94.5%.
Turning to `C[C@H]1O[C@@H](O[C@H]2[C@@H](O)C[C@H](O[C@H]3[C@@H](O)C[C@H](O[C@H]4CC[C@]5(C)C6C[C@@H](O)[C@]7(C)[C@@H](C8=CC(=O)OC8)CC[C@]7(O)C6CC[C@@H]5C4)O[C@@H]3C)O[C@@H]2C)C[C@H](O)[C@@H]1O` (stereo partly specified), the growth is -72.8% (active) with SK-MEL-2 melanoma; -100% (active) in the test on EKVX NSCLC; -61.7% (active) with SN12C renal; -82.4% (active) in the test on UO-31 renal; -75.8% (active) in the test with ACHN renal; -100% (active) in the test with CAKI-1 renal. Besides, the growth was -33% (active) with A498 renal; -56.6% (active) in the test with CCRF-CEM leukemia; -33.7% (active) in the test on MOLT-4 leukemia; -9.87% (active) in the test with SR leukemia; -23.7% (active) in the test with RPMI-8226 leukemia; -93.5% (active) in the test on OVCAR-8 ovarian. Besides, the growth in the test with OVCAR-5 ovarian was -99.7% (active); with OVCAR-4 ovarian it was -29.6% (active); in the test on SK-OV-3 ovarian, -93.3% (active); with IGROV1 ovarian, -38.4% (active); in the test on HS 578T breast, -9.01% (active); in the test with NCI/ADR-RES ovarian, -87.7% (active).
In the case of `CCN1CC2=C(Nc3nc(SC)[nH]c(=O)c3C2c2cc(OC)c(OC)c(OC)c2)/C(=C/c2cc(OC)c(OC)c(OC)c2)C1` (stereo unspecified), the growth is 117% in the test with SK-MEL-2 melanoma; 87.3% with EKVX NSCLC; 95.9% in the test with SN12C renal; 106% in the test with UO-31 renal; 87.9% in the test with ACHN renal; 108% with CAKI-1 renal. Also, the growth was 104% in the test on A498 renal; 84.7% in the test on CCRF-CEM leukemia; 82.5% with MOLT-4 leukemia; 82.5% with SR leukemia; 96.7% with RPMI-8226 leukemia; 94% in the test on OVCAR-8 ovarian. Further, the growth was 106% in the test on OVCAR-5 ovarian; 95.9% with OVCAR-4 ovarian; 110% in the test on SK-OV-3 ovarian; 120% with IGROV1 ovarian; 116% in the test with OVCAR-3 ovarian; 111% in the test with HS 578T breast. In addition, the growth in the test on NCI/ADR-RES ovarian was 105%.
In the case of `CN1CCC[C@@H]1CCO[C@](C)(c1ccccc1)c1ccc(Cl)cc1`, the growth in the test with SK-MEL-2 melanoma was 90.4%; with EKVX NSCLC it was 69.3%; with SN12C renal, 66.5%; in the test on UO-31 renal it was 36.9%; in the test with ACHN renal, 65.9%; in the test with CAKI-1 renal, 71%. In addition, the growth in the test with A498 renal was 88.1%; in the test on CCRF-CEM leukemia, 65.2%; with MOLT-4 leukemia, 67.7%; in the test with SR leukemia, 59.7%; in the test on RPMI-8226 leukemia it was 70.4%; in the test on OVCAR-8 ovarian, 88.1%. Also, the growth in the test on OVCAR-5 ovarian is 73.6%; with OVCAR-4 ovarian it was 75.6%; in the test with SK-OV-3 ovarian it was 73.9%; in the test with IGROV1 ovarian it was 63.6%; in the test on OVCAR-3 ovarian, 100%; in the test on HS 578T breast it was 80.9%. In the test with NCI/ADR-RES ovarian, the growth is 76.5%.
Turning to `COc1cc2c(cc1OC)C(=O)/C(=C/c1cccc(OCC(=O)c3ccccc3)c1)C2`, the growth with SK-MEL-2 melanoma is 44.1%; in the test with EKVX NSCLC, 94.4%; with SN12C renal, 88.8%; in the test on UO-31 renal, -19.2% (active); in the test on ACHN renal, 96.9%; with CAKI-1 renal, 93.4%. Also, the growth with A498 renal is 103%; in the test on CCRF-CEM leukemia it was 38%; in the test on MOLT-4 leukemia, 55.3%; in the test with SR leukemia, 42.2%; in the test with RPMI-8226 leukemia, 43.3%; with OVCAR-8 ovarian, 76.8%. For the same molecule, the growth with OVCAR-5 ovarian is 105%; in the test on OVCAR-4 ovarian, 86%; with SK-OV-3 ovarian, 117%; with OVCAR-3 ovarian, 118%; with HS 578T breast, 77.2%; in the test with NCI/ADR-RES ovarian, 50.2%.
